GCN5L2 inh: inhibitors of human GCN5L2 histone acetyltransferase; actives 0.21% (n = 390,000); Potency, µM (titrated, usually from 58.9 µM), hits mostly inhibitors; Q92830; GCN5L2 HAT assay, ThioGlo1 CoA-SH fluorescence; AID 504327
Target sequence (Q92830 whole entry, looked up): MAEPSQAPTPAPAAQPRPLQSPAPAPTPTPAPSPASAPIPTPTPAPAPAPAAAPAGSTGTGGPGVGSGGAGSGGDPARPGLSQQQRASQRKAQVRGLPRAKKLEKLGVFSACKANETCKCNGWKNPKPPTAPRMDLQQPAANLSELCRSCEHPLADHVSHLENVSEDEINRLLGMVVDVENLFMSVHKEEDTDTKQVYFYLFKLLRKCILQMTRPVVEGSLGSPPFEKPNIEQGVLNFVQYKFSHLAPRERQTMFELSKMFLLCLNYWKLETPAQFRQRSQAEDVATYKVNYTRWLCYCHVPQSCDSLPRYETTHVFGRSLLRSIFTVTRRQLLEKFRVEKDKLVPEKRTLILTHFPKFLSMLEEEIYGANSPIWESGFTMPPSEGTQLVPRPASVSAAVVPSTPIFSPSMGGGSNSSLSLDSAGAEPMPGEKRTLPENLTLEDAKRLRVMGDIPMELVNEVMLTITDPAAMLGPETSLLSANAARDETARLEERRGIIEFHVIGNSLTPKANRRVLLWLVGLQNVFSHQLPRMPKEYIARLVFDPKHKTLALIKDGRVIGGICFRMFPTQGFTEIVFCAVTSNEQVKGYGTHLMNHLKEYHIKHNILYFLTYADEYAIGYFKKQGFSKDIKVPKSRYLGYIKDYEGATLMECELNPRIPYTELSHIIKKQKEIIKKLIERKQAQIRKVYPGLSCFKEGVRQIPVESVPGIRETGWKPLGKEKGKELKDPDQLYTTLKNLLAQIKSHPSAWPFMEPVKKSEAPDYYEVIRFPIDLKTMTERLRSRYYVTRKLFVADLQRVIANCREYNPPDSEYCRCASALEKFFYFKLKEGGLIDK
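Compounds, pin-transferred from DMSO stocks, meet 20nM GCN5L2 for 15 min before the reaction begins with H3(1-25) peptide (75uM) and acetyl-CoA (70uM). Thiol-reactive ThioGlo1 reports CoA release over 20 min at room temperature.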
Epigenetic reg: regulators of epigenetic silencing causing reporter derepression in mouse cells; murine LDR cells, GFP reporter derepression, 30 h; Potency, µM (doses to about 53.9 µM), usual class: activators; actives 0.2% (n = 280,000); AID 1865; further: nearly all actives have a fitted effect of over 60% in size
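In this reporter-derepression format, murine cells bearing a silenced integrated CMV-GFP locus incubate with test compound (30 h, 37 C), then are washed and imaged; fluorescent objects of 20–120 um count as induced cells.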
NPSR antagonist: antagonists of human neuropeptide S receptor cAMP signaling | Potency, µM (series often up to 38.3 µM), usual class: inhibitors | Q6W5P4 | CHO-NPSR cells, cAMP TR-FRET, antagonist mode | actives 1% (n = 220,000) | AID 1461; further: nearly all actives have a fitted effect of over 50% in size
Sfp inh: blocks B. subtilis Sfp PPTase activity; Q9F4F7; AID 1490; Potency, µM, usual class: inhibitors; Biochemical Sfp PPTase activity, qHTS; actives 3.5% (n = 310,000);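 further: the enzyme is Sfp with the accession as filed and its product quenches rhodamine fluorescence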
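Sfp 15 nM + cpd, 15 min RT; start w/ rhodamine-CoA 5 uM, BHQ-2-YbbR 12.5 uM (final); 50 mM Hepes pH 7.6, 10 mM MgCl2, 0.01% NP-40, 0.01% BSA; read 525/598 nm at 0 and 30 min.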
JMJD2E inh: blocks human JMJD2E demethylase activity; Potency, µM (titrated, usually from 57.1 µM), hits mostly inhibitors; B2RXH2; AID 2147; JMJD2E catalytic domain, FDH-coupled NADH fluorescence (FDH is formaldehyde dehydrogenase); actives 1.6% (n = 230,000); active means well fitted inhibition curve with a large enough effect, not every such curve was filed as active; inconclusive means small, poorly fitted or top-dose-only effect, or another doubt; inactive means no such curve, though single readings can be large or run the other way; further: nearly all actives have a fitted effect of over 50% in size
IMPase Li cell: cell-permeable IMPase inhibitors with lithium potentiation. CHO-M1 cells, IP1 TR-FRET (IP-One), carbachol + lithium. Potency, µM (doses to about 59.4 µM), hits mostly inhibitors. actives 0.35% (n = 210,000). AID 1457;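 further: IP1 builds up when IMPase is blocked and the TR-FRET signal falls; nearly all actives have a fitted effect of over 50% in size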
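CHO cells stably expressing M1 receptor (2000/well, cultured 16–30 h) treated 30 min at 37C with compound plus low lithium. Cytosolic IP1 by TR-FRET (665/620 ratio and 620 channel) after 10 min lysis; AC50 by Hill fit.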
Each line names hits and unclear results; the compound was inactive in the other large screens. An excerpt weighted towards active compounds, which were near 3.6% of everything screened. Unless noted, the call rests on the fitted dose curve; in most records, active means well fitted curve in the direction sought with a large enough effect; inconclusive means small, poorly fitted or top-dose-only effect, or another doubt; inactive means no such curve, though single readings can be large; an effect the other way counts as inactive or inconclusive.

Cc1nc2ccc(S(=O)(=O)CCC(=O)Nc3ccc(Cl)cc3)cc2s1	none (no result: NPSR antagonist, Sfp inh, JMJD2E inh, IMPase Li cell)
CCOC(=O)c1cc(-c2ccccc2)sc1NC(=O)CC	none
CCOC(=O)NCCOc1ccc(Oc2ccccc2)cc1	none (no result: Epigenetic reg, NPSR antagonist, JMJD2E inh, IMPase Li cell)
COc1ccccc1N1CCN(C(=O)c2cc(CC(C)C)on2)CC1	none (no result: NPSR antagonist, Sfp inh, JMJD2E inh, IMPase Li cell)
CC[n+]1c(/C=C2/C=C(C)CC(C)(C)C2)sc2ccc(OC)cc21	NPSR antagonist inconclusive, Sfp inh 14.1µM
NC(C(=O)O)c1cc(O)cc(O)c1 (centres undefined)	Sfp inh inconclusive (no result: GCN5L2 inh, NPSR antagonist, JMJD2E inh)
O=C(NCc1cccnc1)c1ccc2c(c1)N(Cc1ccccc1)CCS2	Sfp inh 50.1µM, JMJD2E inh inconclusive (no result: IMPase Li cell)
Oc1c(C=C2N=c3ccccc3=N2)sc(=S)n1-c1ccccc1	Sfp inh 79.4µM
CCOc1ccc(-c2cc(C(=O)N/N=C/c3ccc(O)c(OC)c3)[nH]n2)cc1	none (no result: GCN5L2 inh, NPSR antagonist, Sfp inh, JMJD2E inh, IMPase Li cell)
O=C(N/N=C/c1ccccn1)c1ccncc1	Sfp inh 20µM (no result: Epigenetic reg, NPSR antagonist, JMJD2E inh, IMPase Li cell)
Cc1ccc(-c2ccc(C(=O)Nc3ccccc3)o2)c2ccccc12	Sfp inh 40µM
Oc1ccc(-c2csc(NCc3ccco3)n2)cc1	Sfp inh 44.7µM, JMJD2E inh inconclusive
COc1ccccc1NC(=O)/C=C/c1ccc2c(c1)OCO2	none
COc1ccc(Cl)cc1NC(=O)c1cc(C)nn1-c1ccccc1	none (no result: NPSR antagonist, Sfp inh, JMJD2E inh, IMPase Li cell)
CCOc1ccccc1-c1nnc2n1N=C(c1cc(OC)ccc1OC)CS2	none (no result: GCN5L2 inh, Epigenetic reg, NPSR antagonist, JMJD2E inh, IMPase Li cell)
ClC1=C(Cl)C(Cl)(Cl)C(Cl)=C1Cl	none (no result: GCN5L2 inh, Epigenetic reg, NPSR antagonist, Sfp inh, JMJD2E inh)
C=C1CCN(C(Cc2ccccc2)C(=O)Nc2ccc(OC)cc2)S(=O)(=O)c2ccccc21 (centres undefined)	none (no result: GCN5L2 inh, Epigenetic reg, NPSR antagonist, JMJD2E inh, IMPase Li cell)
O=C(NC1CCCCC1)Oc1cc2oc(=O)sc2cc1Br	Sfp inh 16µM (no result: IMPase Li cell)
COc1cc(-c2cc(C(=O)Nc3ccc(O)cc3)c3ccccc3n2)cc(OC)c1OC	Sfp inh 22µM (no result: IMPase Li cell)
c1ccc(-c2cnc(-c3ccc(-c4ncc(-c5ccccc5)o4)cc3)o2)cc1	none (no result: GCN5L2 inh, Epigenetic reg, NPSR antagonist, Sfp inh, JMJD2E inh)
COC(=O)C1=C(C(=O)OC)[C@@H]2N(C)c3ccccc3[C@@]23C[C@@H](C(=O)OC)N(S(=O)(=O)c2ccc4c(c2)OCCN4C)C3=N1	none (no result: GCN5L2 inh, Epigenetic reg, NPSR antagonist)
CC1(C)CCC[C@@](C)([C@H]2CC[C@]3(C)[C@@H]2[C@H](O)C[C@@H]2[C@@]4(C)CC[C@H](O)C(C)(C)[C@@H]4[C@@H](O)C[C@]23C)O1	none (no result: NPSR antagonist, JMJD2E inh)
CCOC(=O)CCC(=O)O[C@H]1C(O[C@@H]2C(C)[C@H](O[C@H]3C[C@@](C)(OC)C(O)C(C)O3)C(C)C(=O)OC(CC)[C@@](C)(O)C(O)[C@H](C)C(=O)C(C)C[C@]2(C)O)OC(C)CC1N(C)C (some centres undefined)	none (no result: NPSR antagonist)
C#CC(=O)N(c1ccc(OC)c(OC)c1)C(C(=O)NC1CCCC1)c1cccs1 (centres undefined)	NPSR antagonist 13µM
CCOC(=O)CC(=O)CSc1[nH]c(=O)cc(C)c1C#N	Sfp inh 50µM (no result: GCN5L2 inh)
O=C1ON=C(c2cccc([N+](=O)[O-])c2)/C1=C/c1ccc(O)cc1	NPSR antagonist 10µM
c1coc(CNc2nc(-c3cccs3)cs2)c1	GCN5L2 inh inconclusive
CCN1CCS/C1=C/C=C/C1=[N+](CC)CCS1	JMJD2E inh 28µM
COc1ccccc1OCCN1CSC(=S)N(C)C1	NPSR antagonist 3.16µM
O=c1cc(-c2ccccc2)oc2cc(O)c(O)cc12	JMJD2E inh 28µM (no result: NPSR antagonist)
Clc1ccc(-c2nc3nc4ccccc4nc3n2Cc2ccco2)cc1	NPSR antagonist inconclusive, Sfp inh 7.08µM
Cc1ccc(C)c(N2CCN(S(=O)(=O)c3ccc(C(=O)N(C)C)s3)CC2)c1	none (no result: NPSR antagonist, Sfp inh, JMJD2E inh, IMPase Li cell)
O=C(O)c1ccc(-c2cccc([N+](=O)[O-])c2)o1	Sfp inh 50µM (no result: IMPase Li cell)
Cc1cc(C)cc(NC(=O)Nc2ccc(N3CCCCC3)cc2)c1	Epigenetic reg inconclusive, NPSR antagonist inconclusive, Sfp inh 50µM (no result: IMPase Li cell)
CCOc1ccc(OCC)c(NC(=O)C(NS(=O)(=O)c2cccs2)c2ccccc2)c1 (centres undefined)	none (no result: NPSR antagonist, Sfp inh, JMJD2E inh, IMPase Li cell)
Cc1ccccc1C(=O)N/N=C/c1ccccn1	Sfp inh 70.8µM, JMJD2E inh inconclusive
Cc1cc(C)n2nc(SCC(=O)N/N=C/c3cccc(Br)c3)nc2n1	none (no result: GCN5L2 inh)
CSCC[C@H](NC(=O)[C@H](CO)NC(=O)[C@H](Cc1ccc(O)cc1)NC(=O)[C@@H](N)CO)C(=O)N[C@@H](CCC(=O)O)C(=O)N[C@@H](Cc1cnc[nH]1)C(=O)N[C@@H](Cc1ccccc1)C(=O)N[C@@H](CCCNC(=N)N)C(=O)N[C@@H](Cc1c[nH]c2ccccc12)C(=O)NCC(=O)N[C@@H](CCCCN)C(=O)N1CCC[C@H]1C(=O)N[C@H](C(=O)NCC(=O)N[C@@H](CCCCN)C(=O)N[C@@H](CCCCN)C(=O)N[C@@H](CCCNC(=N)N)C(=O)N[C@@H](CCCNC(=N)N)C(=O)N1CCC[C@H]1C(=O)N[C@H](C(=O)N[C@@H](CCCCN)C(=O)N[C@H](C(=O)N[C@@H](Cc1ccc(O)cc1)C(=O)N1CCC[C@H]1C(=O)O)C(C)C)C(C)C)C(C)C	none (no result: Epigenetic reg, NPSR antagonist, JMJD2E inh, IMPase Li cell)
O=C(COc1ccccc1)Nc1cccc2nsnc12	JMJD2E inh inconclusive
O=C(N/N=C\c1ccccn1)c1ccccc1O	Sfp inh inconclusive, JMJD2E inh inconclusive
COc1ccc(CN(C(=O)/C=C/c2ccco2)C2CCS(=O)(=O)C2)cc1 (centres undefined)	Sfp inh 14µM (no result: IMPase Li cell)

Compound activity as filed in PubChem.
